Results from PubChem BioAssay AID651744 (Broad Institute, 2012).
Screen size: about 5,600 compounds; about 3,100 (55%) were called active. Roughly 3% stayed inconclusive and do not appear here. So high a share suggests a set chosen from earlier hits. A selection follows. Unmarked numbers belong to inactive results.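 The calls were made as follows: active = mean loss of cell viability signal at or above a set limit, and enough replicates individually reaching it; inconclusive = meets only the mean limit or only the replicate share; inactive = meets neither condition.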

Assay: NIH/3T3 fibroblast cytotoxicity, confirmation, cytotoxicity control, cell-based, cherry-pick, single point, set 2 (AID 651744);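 also: 0% = median of neutral control wells and 100% = median of positive control wells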
Settings: NIH/3T3 viability, CellTiter-Glo ATP luminescence, 90 h; at 24.9 µM; active compounds read high

Question: With COc1ccc(C#Cc2ccc([C@@H]3[C@@H](CO)N4CCCCN(C(=O)c5ccncc5)C[C@@H]34)cc2)cc1 as the compound, how does the inhibition read?
Answer: Its inhibition is 97.5% (active).

Question: Which inhibition does the source give for CN1C(=O)c2cc(NC(=O)c3cnccn3)ccc2OC[C@@H]2O[C@H](CC(=O)N[C@@H]3CCN(Cc4ccccc4)C3)CC[C@@H]21 here?
Answer: The inhibition was -11.4%.

Question: Which inhibition does the source give for O=C(NCc1ccccn1)[C@@H]1[C@@H](CO)[C@@H]2Cn3c(ccc(/C=C/c4ccccc4)c3=O)[C@H]1N2CC1CC1 here?
Answer: Its inhibition is 47.4% (active).

Question: Which inhibition does the source give for COc1ccc(NC(=O)N2CC[C@@H]3[C@@H](CO)N(C)c4ccc(-c5cccc(F)c5)cc4[C@@H]32)cc1 here?
Answer: The inhibition was 20.7%.

Question: With COc1ccc(S(=O)(=O)Nc2ccc3c(c2)C(=O)N([C@@H](C)CO)C[C@H](C)[C@@H](CN(C)Cc2ccc(C(F)(F)F)cc2)O3)cc1 as the compound, how does the inhibition read?
Answer: Its inhibition is 5.53%.

Question: Which inhibition does the source give for C[C@H]1CN([C@@H](C)CO)S(=O)(=O)c2ccc(C#Cc3cccc(F)c3)cc2O[C@@H]1CN(C)S(=O)(=O)c1cn(C)cn1 here?
Answer: Its inhibition is 77.2% (active).

Question: With CC(=O)NC[C@@H]1[C@@H](c2ccc(-c3ccccc3F)cc2)[C@@H](CO)N1C(=O)C1CC1 as the compound, how does the inhibition read?
Answer: Its inhibition is -15.5%.

Question: For O=C(c1cnccn1)N1CC[C@@H]2[C@H](CO)Nc3ccc(-c4cccc(F)c4)cc3[C@@H]21, which inhibition is on record?
Answer: The inhibition was 42.7% (active).

Question: Which inhibition does the source give for CC(C)CC#Cc1ccc2c(c1)O[C@H](CN(C)S(=O)(=O)c1cccc(F)c1)[C@@H](C)CN([C@@H](C)CO)S2(=O)=O here?
Answer: Its inhibition is 105% (active).

Question: For C[C@H](CO)N1C[C@H](C)[C@H](CN(C)C(=O)Nc2cccc3ccccc23)Oc2ncc(C#Cc3ccccc3)cc2C1=O, which inhibition is on record?
Answer: Its inhibition is 105% (active).

Question: For COc1ccc(S(=O)(=O)N2CCCCN3[C@H](CO)[C@@H](c4ccc(C#CC(C)C)cc4)[C@H]3C2)cc1, which inhibition is on record?
Answer: Its inhibition is 105% (active).

Question: With C[C@H](CO)N1C[C@H](C)[C@H](CN(C)S(=O)(=O)c2ccccc2)Oc2ncc(-c3cccc(C(F)(F)F)c3)cc2C1=O as the compound, how does the inhibition read?
Answer: The inhibition was 41.1% (active).

Question: For COc1ccccc1-c1ccc2c(c1)O[C@H](CN(C)S(=O)(=O)c1ccc(C)cc1)[C@@H](C)CN([C@H](C)CO)S2(=O)=O, which inhibition is on record?
Answer: Its inhibition is 31.1% (active).

Question: Which inhibition does the source give for CCCN(C)C[C@@H]1Oc2cc(C#Cc3ccc(F)cc3)ccc2S(=O)(=O)N([C@H](C)CO)C[C@H]1C here?
Answer: Its inhibition is 105% (active).

Question: For CC(C)(O)C#Cc1ccc([C@@H]2[C@H](CO)N3CCCCN(C(=O)c4cccc(F)c4)C[C@@H]23)cc1, which inhibition is on record?
Answer: Its inhibition is 1.66%.

Question: For Cc1cccc(-c2ccc([C@H]3[C@@H](CO)N4CCCCN(Cc5cncnc5)C[C@H]34)cc2)c1, which inhibition is on record?
Answer: The inhibition was 102% (active).

Question: Which inhibition does the source give for C[C@@H]1CCCCO[C@H](CN(C)Cc2ccccc2)[C@@H](C)CN([C@@H](C)CO)C(=O)c2cc(NC(=O)Nc3ccc(F)cc3)ccc2O1 here?
Answer: Its inhibition is 103% (active).

Question: For OC[C@@H]1[C@H](c2ccc(C#CC3(O)CCCC3)cc2)[C@H]2CN(Cc3cncnc3)CCCCN12, which inhibition is on record?
Answer: The inhibition was 16.8%.

Question: For O=S(=O)(c1ccc(F)cc1)N1CCCCN2[C@H](C1)[C@H](c1ccc(C3=CCCCC3)cc1)[C@@H]2CO, which inhibition is on record?
Answer: The inhibition was 105% (active).

Question: For C[C@@H]1CN([C@H](C)CO)C(=O)Cc2cc(NC(=O)c3ccncc3)ccc2O[C@H]1CN(C)Cc1ccc(-c2ccccc2)cc1, which inhibition is on record?
Answer: Its inhibition is 102% (active).

Question: For C[C@@H]1CN([C@H](C)CO)C(=O)c2cc(NS(=O)(=O)c3cccs3)ccc2O[C@@H](C)CCCCO[C@@H]1CN(C)S(=O)(=O)c1ccc(Cl)cc1, which inhibition is on record?
Answer: Its inhibition is 2.36%.

Question: With CCCN(C)C[C@H]1Oc2cc(C#CC3CCCC3)ccc2S(=O)(=O)N([C@H](C)CO)C[C@@H]1C as the compound, how does the inhibition read?
Answer: Its inhibition is 105% (active).

Question: With CN(C)CC#Cc1ccc([C@H]2[C@H]3CN(S(=O)(=O)c4ccccc4F)CCCCN3[C@H]2CO)cc1 as the compound, how does the inhibition read?
Answer: The inhibition was 18.4%.

Question: Which inhibition does the source give for C[C@H](CO)N1C[C@H](C)[C@H](CN(C)Cc2ccc(C(F)(F)F)cc2)OCCCC[C@H](C)Oc2ccc(NS(=O)(=O)c3ccc(Cl)cc3)cc2C1=O here?
Answer: Its inhibition is 105% (active).

Question: For CN(C)C(=O)c1ccc(-c2ccc([C@@H]3[C@H](CO)N4CCCCN(S(C)(=O)=O)C[C@@H]34)cc2)cc1, which inhibition is on record?
Answer: The inhibition was 6.63%.

Question: With COc1ccc(S(=O)(=O)Nc2ccc3c(c2)C(=O)N([C@H](C)CO)C[C@@H](C)[C@@H](CN(C)CC2CCCCC2)OCCCC[C@@H](C)O3)cc1 as the compound, how does the inhibition read?
Answer: The inhibition was 107% (active).

Question: With C[C@@H]1CN([C@H](C)CO)S(=O)(=O)c2ccc(-c3cccc(F)c3)cc2O[C@H]1CN(C)S(=O)(=O)c1ccc(F)cc1 as the compound, how does the inhibition read?
Answer: The inhibition was 60.5% (active).

Question: With C[C@@H]1CCCCO[C@H](CN(C)C(=O)NC2CCCCC2)[C@H](C)CN([C@H](C)CO)C(=O)c2cc(NC(=O)Nc3ccc(F)cc3)ccc2O1 as the compound, how does the inhibition read?
Answer: Its inhibition is 1.83%.

Question: Which inhibition does the source give for COc1cccc(S(=O)(=O)N2CCCCN3[C@H](CO)[C@H](c4ccc(C#CC5CC5)cc4)[C@H]3C2)c1 here?
Answer: The inhibition was 104% (active).

Question: Which inhibition does the source give for C[C@H]1CN([C@@H](C)CO)S(=O)(=O)c2ccc(C#CC3CCCC3)cc2O[C@H]1CN(C)C(=O)Cc1ccncc1 here?
Answer: The inhibition was 103% (active).

Question: For C[C@H](CO)N1C[C@H](C)[C@@H](CN(C)S(=O)(=O)c2ccccc2)Oc2ncc(C#Cc3ccccc3F)cc2C1=O, which inhibition is on record?
Answer: Its inhibition is 69.9% (active).

Question: For CN1c2ccc(-c3ccccc3)cc2[C@@H]2[C@@H](CCN2C(=O)c2ccncc2)[C@@H]1CO, which inhibition is on record?
Answer: The inhibition was 18.7%.

Question: Which inhibition does the source give for Cc1ccc(-c2ccc3c(c2)O[C@H](CN(C)C)[C@@H](C)CN([C@H](C)CO)S3(=O)=O)cc1 here?
Answer: Its inhibition is 25.3% (active).

Question: Which inhibition does the source give for C[C@@H]1CN([C@H](C)CO)C(=O)c2cccc(NC(=O)c3ccc(-c4nccs4)cc3)c2O[C@@H]1CN(C)C(=O)Nc1ccc(C(F)(F)F)cc1 here?
Answer: Its inhibition is 44% (active).

Question: With C[C@H](O)C#Cc1ccc([C@H]2[C@H]3CN(S(=O)(=O)Cc4ccccc4)CCCCN3[C@H]2CO)cc1 as the compound, how does the inhibition read?
Answer: The inhibition was 30.3% (active).

Question: Which inhibition does the source give for COc1cccc(S(=O)(=O)N2C[C@@H](O)COC[C@@H]3O[C@H](CC(=O)Nc4ccccc4)CC[C@H]32)c1 here?
Answer: Its inhibition is 26.4%.

Question: With C[C@@H]1CN([C@H](C)CO)S(=O)(=O)c2ccc(C#CC3CCCC3)cc2O[C@@H]1CN(C)Cc1cccnc1 as the compound, how does the inhibition read?
Answer: The inhibition was 104% (active).

Question: Which inhibition does the source give for CCCC#Cc1ccc2c(c1)O[C@H](CN(C)C(=O)CC)[C@@H](C)CN([C@H](C)CO)S2(=O)=O here?
Answer: Its inhibition is 48.4% (active).

Question: With CC(C)CC#Cc1cnc2c(c1)C(=O)N([C@@H](C)CO)C[C@@H](C)[C@H](CN(C)C(=O)Cc1ccncc1)O2 as the compound, how does the inhibition read?
Answer: The inhibition was 36.6% (active).

Question: With C[C@H]1CN([C@@H](C)CO)C(=O)c2cccc(NS(=O)(=O)c3cn(C)cn3)c2O[C@@H]1CN(C)CC1CCCCC1 as the compound, how does the inhibition read?
Answer: The inhibition was 0.698%.

Question: Which inhibition does the source give for CO[C@H](CN(C)S(=O)(=O)c1ccc(Cl)cc1)[C@@H](C)CN(Cc1ccccc1Cl)[C@H](C)CO here?
Answer: Its inhibition is 74% (active).

Question: Which inhibition does the source give for C[C@@H]1CN([C@H](C)CO)C(=O)c2cccc(NC(=O)NC3CCCCC3)c2O[C@H]1CN(C)Cc1ccc(C(F)(F)F)cc1 here?
Answer: The inhibition was 106% (active).

Question: For CC(C)NC(=O)N(C)C[C@H]1OCc2cn(nn2)CCCC(=O)N([C@@H](C)CO)C[C@H]1C, which inhibition is on record?
Answer: Its inhibition is -9.15%.

Question: With C[C@H](CO)N1C[C@H](C)[C@@H](CN(C)C(=O)Nc2ccnc(N3CCOCC3)c2)OCc2ccccc2-c2ccccc2C1=O as the compound, how does the inhibition read?
Answer: Its inhibition is 17.3%.

Question: With CC(C)CC#Cc1ccc2c(c1)O[C@H](CN(C)Cc1ccccc1F)[C@@H](C)CN([C@@H](C)CO)S2(=O)=O as the compound, how does the inhibition read?
Answer: Its inhibition is 105% (active).

Question: Which inhibition does the source give for C[C@@H]1CN([C@H](C)CO)C(=O)c2cc(/C=C/c3ccccc3)cnc2O[C@@H]1CN(C)Cc1ccncc1 here?
Answer: Its inhibition is 26.2% (active).

Question: With C[C@H](CO)N1C[C@H](C)[C@H](CN(C)C(=O)C2CCCCC2)Oc2ncc(C#Cc3cccc(F)c3)cc2C1=O as the compound, how does the inhibition read?
Answer: The inhibition was 92.3% (active).

Question: For C[C@@H]1CN([C@H](C)CO)S(=O)(=O)c2ccc(C#Cc3ccncc3)cc2O[C@@H]1CN(C)S(=O)(=O)c1ccc(F)cc1, which inhibition is on record?
Answer: The inhibition was 27.4% (active).

Question: For C[C@H]1CN([C@@H](C)CO)C(=O)Cc2cc(NC(=O)Cc3cn(C)c4ccccc34)ccc2O[C@@H]1CN(C)Cc1ccc(C(F)(F)F)cc1, which inhibition is on record?
Answer: Its inhibition is 69.9% (active).

Question: Which inhibition does the source give for CCC(=O)N1CCCCN2[C@H](C1)[C@@H](c1ccc(-c3ccc(F)cc3)cc1)[C@@H]2CO here?
Answer: The inhibition was 48.8% (active).

Question: With COc1ccccc1NC(=O)N1CCCCN2[C@H](C1)[C@H](c1ccc(-c3ccccc3)cc1)[C@@H]2CO as the compound, how does the inhibition read?
Answer: Its inhibition is 14.8%.

Question: Which inhibition does the source give for COc1ccc(S(=O)(=O)Nc2ccc3c(c2)C(=O)N([C@H](C)CO)C[C@H](C)[C@H](CN(C)Cc2ccc(C(F)(F)F)cc2)O3)cc1 here?
Answer: Its inhibition is 97.6% (active).

Question: With O=C(c1cccc(F)c1)N1CC[C@@H]2[C@@H](CO)Nc3ccc(C#Cc4cccc(F)c4)cc3[C@@H]21 as the compound, how does the inhibition read?
Answer: The inhibition was 105% (active).

Question: For O=C(c1cccc(F)c1)N1CCCCN2[C@H](CO)[C@H](c3ccc(-c4ccncc4)cc3)[C@H]2C1, which inhibition is on record?
Answer: The inhibition was -0.739%.

Question: Which inhibition does the source give for CN1C(=O)c2cc(NC(=O)c3cnccn3)ccc2OC[C@@H]2O[C@@H](CC(=O)N[C@H]3CCN(Cc4ccccc4)C3)CC[C@H]21 here?
Answer: Its inhibition is -12.6%.

Question: With CC(=O)N(C)C[C@@H]1[C@@H](c2ccc(-c3ccccc3F)cc2)[C@@H](CO)N1C(C)=O as the compound, how does the inhibition read?
Answer: Its inhibition is -5.68%.

Question: With C[C@@H]1CN([C@H](C)CO)C(=O)Cc2cc(NC(=O)Cc3ccccc3)ccc2O[C@H]1CN(C)Cc1ccc(Oc2ccccc2)cc1 as the compound, how does the inhibition read?
Answer: The inhibition was 83.1% (active).

Question: With COc1ccccc1C#Cc1ccc([C@@H]2[C@H](CO)N3CCCCN(C(=O)C4CCCC4)C[C@@H]23)cc1 as the compound, how does the inhibition read?
Answer: Its inhibition is 103% (active).

Question: With CCC(=O)N(C)C[C@@H]1Oc2cc(C#CCN(C)C)ccc2S(=O)(=O)N([C@H](C)CO)C[C@H]1C as the compound, how does the inhibition read?
Answer: The inhibition was 5.45%.

Question: For COc1cccc(C#Cc2ccc([C@@H]3[C@H](C#N)N[C@H]3CO)cc2)c1, which inhibition is on record?
Answer: The inhibition was 61.1% (active).

Question: For Cc1ccc(S(=O)(=O)Nc2ccc3c(c2)C(=O)N([C@H](C)CO)C[C@H](C)[C@H](CN(C)Cc2ccc(Cl)c(Cl)c2)O3)cc1, which inhibition is on record?
Answer: The inhibition was 104% (active).

Question: For O=C(Nc1ccc2c(c1)[C@@H]1C[C@H](CC(=O)N3CCOCC3)O[C@@H](CO)[C@@H]1O2)c1ccc2c(c1)OCO2, which inhibition is on record?
Answer: Its inhibition is 4.7%.
